In PubChem BioAssay AID2401 (Southern Research Specialized Biocontainment Screening …, 2010):
Hit rate of the full screen: of about 2,200 compounds, about 530 (24%) were called active.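 Rule for the calls: active = inhibition above a set limit at one or more concentrations of the dose series; inactive = inhibition under that limit at every dose.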 A selection follows. Results with a measured potency or affinity are listed apart.

assay: nmpC-GFP reporter counter-screen in S. Typhimurium, dose response, counter-screen for PhoP regulon inhibitor project, Salmonella Typhimurium, GFP fluorescence (AID 2401); settings: 4 h; series mostly up to 150 µM;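 note: S. typhimurium with Mg-insensitive nmpC-GFP reporter grown at 10 µM Mg2+; drop in reporter fluorescence reflects general culture growth inhibition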

Row | SMILES | outcome
1 | CNc1nc(Sc2ccccc2)cc(C(F)(F)F)n1 | inactive
2 | Cc1cc(C)c2nc(NNC(=O)c3ccc(S(=O)(=O)N4CCCCC4)cc3)sc2c1 | inactive
3 | O=S(=O)(Cc1ccccc1Cl)N1CCN(Cc2ccc3c(c2)OCO3)CC1 | inactive
4 | Brc1cccc(CNCc2cccs2)c1 | inactive
5 | COc1ccc(CCNC(=S)Nc2cccc3ccccc23)cc1 | inactive
6 | COc1ccccc1CNc1nc2nc(C)c(C)c(=O)n2[nH]1 | inactive
7 | COc1cc(CNCc2cccs2)cc(Br)c1OC | inactive
8 | Cc1cccc(Nc2ncccc2C(=O)NCc2cccs2)c1C | inactive
9 | Cn1c(=O)c(=O)n(C)c2cc(S(=O)(=O)Nc3ccc4c(c3)OCCO4)ccc21 | inactive
10 | COc1ccc(/C=N/NC(=O)CC(=O)NCc2cccnc2)cc1 | inactive
11 | CC(=O)Nc1ccc(C(=O)N2CCN(C(=O)c3ccco3)CC2)cc1 | inactive
12 | COc1ccc(S(=O)(=O)Nc2ccc(F)c(F)c2)cc1Cl | inactive
13 | OC(COc1ccc2c(c1)CCC2)Cn1cnc2ccccc21 (stereo not given) | inactive
14 | O=C(Nc1cccc(Cl)c1)Nc1ccc2c(c1)OCO2 | inactive
15 | O=S1(=O)CC(O)C(Nc2ccccc2Cl)C1 (stereo not given) | inactive
16 | NC(=O)c1ccccc1N=Cc1ccccn1 | inactive
17 | CCCc1cc(=O)oc2cc(OCC(=O)N3CCc4ccccc43)ccc12 | inactive
18 | CN1CCCC(OC(=O)c2ccc(Cl)cc2)C1 (stereo not given) | inactive
19 | O=C(/C=C\c1ccco1)Nc1nc(-c2ccccc2)cs1 | inactive
20 | Cc1cc(C)c2c(c1)NC(=O)C2(O)CC(=O)c1cccs1 (stereo not given) | inactive
21 | O=C(c1ccc(-c2ccccc2)cc1)c1ccccc1C(=O)N1CCOCC1 | inactive
22 | COc1ccc(/C=C/C(=O)NC(=S)NNC(=O)c2cnccn2)cc1 | inactive
23 | N#Cc1c(NC(=O)c2cnccn2)sc2c1CCCC2 | inactive

Row | SMILES | outcome
24 | CC(=O)C1=C(C)NC(SCSc2ccccc2)=C(C#N)C1c1cccnc1 (stereo not given) | inactive
25 | CC(=O)NC1C(c2nc3ccccc3s2)=C(c2ccccc2)C(=O)N1c1ccc(C)cc1 (stereo not given) | inactive
26 | COc1cccc(-c2nc(-c3ccc(Br)o3)no2)c1 | inactive
27 | CCc1ccc(OCC(=O)Nc2ccc(-c3cc4ccccc4oc3=O)c(OC)c2)cc1 | inactive
28 | Oc1ccc(/C=N/NC2=NCCCCC2)c(O)c1 | inactive
29 | Oc1ccc(/C=N/n2cnn(Cc3ccccc3Cl)c2=S)c(O)c1 | inactive
30 | CC(=O)Nc1cc(N=Cc2ccc(O)cc2O)c(Cl)cc1Cl | inactive
31 | O=C(O)CCS(=O)(=O)c1ccc(-c2ccccc2)cc1 | inactive
32 | O=C(c1ccco1)c1cn(CC(=O)N2CCCc3ccccc32)c2ccccc12 | inactive
33 | Cc1ccc([N+](=O)[O-])cc1NC(=O)CN(C(=O)c1ccc(Cl)cc1)C1CCCCC1 | inactive
34 | O=C(/C=C/c1ccccc1)N/C(=C/c1ccccc1)C(=O)N1CCOCC1 | inactive
35 | COc1cc(OC)cc(C(=O)N[C@H](C(=O)OCC(=O)Nc2ccc(C(N)=O)cc2)C(C)C)c1 | inactive
36 | O=C(N/N=C/c1ccc(O)cc1O)C(=O)N/N=C/c1ccc(O)cc1O | inactive
37 | CC1C(=O)NN=C1C(=O)N/N=C\c1ccc(O)cc1O (stereo not given) | inactive
38 | CC(CN1CCOCC1)C(=O)c1ccccc1 (stereo not given) | inactive
39 | O=C(NCCN1CCOCC1)c1ccc2ccccc2c1 | inactive
40 | Cc1ccc(-c2n[nH]c(=S)n2/N=C/c2cc3c(cc2[N+](=O)[O-])OCO3)cc1 | inactive
41 | O=Cc1cccn1Cc1ccccc1[N+](=O)[O-] | inactive
42 | CCCn1c(/N=C/c2ccc3c(c2)OCO3)nc2ccccc21 | inactive
43 | C(=N\N1CCN(Cc2ccccc2)CC1)/c1cccnc1 | inactive
44 | COC(=O)c1sccc1N/N=C(\C)c1ccc(F)c(Cl)c1 | inactive
45 | Cc1cccc2nc(CSc3nc4ccccc4o3)cn12 | inactive
46 | Nc1nc(Nc2ccc(Cl)cc2)n[nH]1 | inactive

Row | SMILES | outcome
47 | Cn1c(SCC(=O)NC(=O)c2cccc([N+](=O)[O-])c2)nnc1-c1ccc(F)cc1 | inactive
48 | O=C(NNc1c2ccccc2nc2ccccc12)c1ccccc1O | inactive
49 | Cc1cc(C)c(NC(=S)NC(=O)c2ccc(-c3ccccc3)cc2)c(C)c1 | inactive
50 | O=C(CSc1nnc(-c2cccnc2)o1)OC1CCCCC1 | inactive
51 | CCC(C)C(NC(=O)OCc1ccccc1)C(=O)OCN1C(=O)c2ccccc2C1=O (stereo not given) | inactive
52 | Cc1cc(C2=NNC(=NC3CC3)SC2)c(C)n1-c1ccccc1 | inactive
53 | CCn1c(CNC(=O)COc2ccc(C(C)C)cc2)nnc1SCC(=O)Nc1ccccc1 | inactive
54 | Clc1ccc(CNc2ccc(CNc3ncn[nH]3)cc2)cc1 | inactive
55 | Cc1cc(C(=O)N2CCN(C/C=C/c3ccccc3)CC2)no1 | inactive
56 | N#CC1(C#N)COC23CCCCC2C1(C#N)C(=N)O3 (stereo not given) | inactive
57 | CCCc1nn(C)c2c1C(c1cccnc1)C(C#N)=C(N)O2 (stereo not given) | inactive
58 | CCSc1nnc(NC(=O)Cc2cccc(OC)c2)s1 | inactive
59 | O=C(COC(=O)c1n[nH]c2ccccc12)NC(=O)NC12CC3CC(CC(C3)C1)C2 | inactive
60 | C#CCOc1c(Cl)cc(/C=N/O)cc1OC | inactive
61 | Cc1ccc(N(CC(=O)N/N=C/c2ccco2)S(=O)(=O)c2ccccc2)cc1 | inactive
62 | O=C(Nc1cccnc1)c1cc(F)cc(F)c1 | inactive
63 | Cc1[nH]c2ccccc2c1C1=NNC(=Nc2ccc(F)cc2)SC1 | inactive
64 | O=C(CCC(=O)c1cccs1)OCC(=O)N1CCN(S(=O)(=O)c2ccccc2)CC1 | inactive
65 | CCOC(=O)CCC(NC(=O)c1ccc(NCN2C(=O)CCC2=O)cc1)C(=O)OCC (stereo not given) | inactive
66 | Cc1ccc(S(=O)(=O)NCc2ccc(C(=O)N3CCN(c4ccccn4)CC3)cc2)cc1 | inactive
67 | COCCNCCOc1ccccc1-c1ccccc1 | inactive
68 | O=C(NCc1ccco1)c1cccc(Nc2nc3ccc(Br)cc3[nH]2)c1 | inactive
69 | Cc1ccc(C)c(-c2nc3ccc(N)cc3[nH]2)c1 | inactive

Row | SMILES | outcome
70 | Nc1cc(N)cc(-c2nc3ccccc3[nH]2)c1 | inactive
71 | O=C(OCC1O[C@@H](OC(=O)c2cc(O)c(O)c(O)c2)[C@@H](OC(=O)c2cc(O)c(O)c(O)c2)[C@@H](OC(=O)c2cc(O)c(O)c(O)c2)[C@@H]1OC(=O)c1cc(O)c(O)c(O)c1)c1cc(O)c(O)c(O)c1 (stereo not given in full) | inactive
72 | Cc1nn(C)c(C)c1S(=O)(=O)N1CCC(C(=O)NC2CCCCC2)CC1 | inactive
73 | Oc1[nH]c(=S)sc1/C=C1\C(c2ccccc2)=Nc2ccccc21 | inactive
74 | C#CCn1c(=NC(=O)c2cc(Cl)sc2Cl)sc2cc(S(N)(=O)=O)ccc21 | inactive
75 | O=C(O)C1(P(=O)(c2ccccc2)c2ccccc2)CCC1 | inactive
76 | Cc1cc(C)c2c(=O)[nH]c(SCC(=O)Nc3ccc(N(C)C)cc3)nc2n1 | inactive
77 | CC(C)c1ccc(O)c(NC(=O)c2cncc(Br)c2)c1 | inactive
78 | Cc1cc2nn(-c3ccccc3)nc2cc1NC(=O)c1cccs1 | inactive
79 | Cc1ccc(/C=C2\SC(=S)N(Cc3ccccc3)C2=O)o1 | inactive
80 | O=C(Nc1ccsc1C(=O)NC1CCCCC1)c1ccccc1 | inactive
81 | CCOC(=O)c1c(NC(=O)COc2ncnc3ccccc23)sc(C)c1CC | inactive
82 | CCOC(=O)CCCc1c[nH]c2ccccc12 | inactive
83 | O=C(c1ccccc1)c1coc2ccc(O)c(Cl)c12 | inactive
84 | CCCCN(C)C(=O)c1cn(C)c2ccc(S(=O)(=O)N(C)C)cc2c1=O | inactive
85 | Cc1nc(CC(=O)c2ccc(O)cc2O)cs1 | inactive
86 | COC(=O)c1sccc1NC(=O)c1cccnc1 | inactive
87 | O=C(CSc1ccc(Cl)cc1)Nc1ccccc1N1CCN(C(=O)c2ccc(Cl)cc2)CC1 | inactive
88 | COc1ccc(-c2csc(Nc3cccnc3)n2)cc1 | inactive
89 | CC(=O)NC12CC3CC(C1)CC(C(=O)OCC(=O)c1ccc4c(c1)OCCO4)(C3)C2 | inactive
90 | COc1ccc(CC(=O)n2nc(-c3ccccc3)nc2NCc2ccco2)cc1 | inactive
91 | CC(C)(C)c1ccc(C2CC2C(=O)N/N=C\c2cc3ccccc3nc2Cl)cc1 (stereo not given) | inactive
92 | CCCCn1c(N)nc2ccccc21 | inactive

Row | SMILES | outcome
93 | CCCn1c(N)nc2ccccc21 | inactive
94 | COc1ccc2c(c1)nc(N)n2Cc1ccccc1 | inactive
95 | CSc1nc2ccccc2n1Cc1cccc(F)c1 | inactive
96 | CCOC(=O)c1[nH]c2ccccc2c1NC(=O)NC1CCCCC1 | inactive
97 | O=C(OCC#CCSc1nnc(-c2cccc3ccccc23)o1)c1ccco1 | inactive
98 | Cc1ccc2nc(C(F)OC(F)(F)F)[nH]c2c1 (stereo not given) | inactive
99 | O=C(CC1SC(=NCc2ccccc2)NC1=O)Nc1ccccc1 (stereo not given) | inactive
100 | COc1ccc2ccccc2c1/C=N/NC(=O)c1sc(N)c(C#N)c1C | inactive
101 | COc1ccc(OCCn2cc(/C=N/NC(=O)c3ccncc3)c3ccccc32)cc1 | inactive
102 | COc1ccc(NC(=O)c2ccc(OC)cc2)cc1 | inactive
103 | CC(=O)n1cc(/C=N/NC(=O)c2sc(C)nc2C)c2ccccc21 | inactive
104 | CC(=O)c1c(C)nc(-c2ccc(Cl)cc2)nc1N=CN(C)C | inactive
105 | O=C1CN(C(=O)COC(=O)CCC(=O)c2ccc3c(c2)OCCO3)c2ccccc2N1 | inactive
106 | Cc1cccc(-n2c(N)cc(=O)[nH]c2=S)c1C | inactive
107 | Oc1cccc2ccc[n+](CC(O)Cn3c4ccccc4c4ccccc43)c12 (stereo not given) | inactive
108 | OCCN(CCO)CC(O)Cn1c2ccccc2c2ccccc21 (stereo not given) | inactive
109 | Cc1cc(C)c(C#N)c(SCc2cn3ccccc3n2)n1 | inactive
110 | CCCCNC(=O)Oc1cccc(N2CCCC2=O)c1 | inactive
111 | COc1ccc(Cl)cc1C(=O)CSc1nc(N)cc(N)n1 | inactive
112 | COc1ccccc1N1CCN(C/C(O)=C(\C#N)c2nc(-c3ccccc3)cs2)CC1 | inactive
113 | Cc1nc(-c2ccccc2)cc(=O)[nH]1 | inactive
114 | CC(CCc1ccccc1)NC(=O)c1ccccc1 (stereo not given) | inactive
115 | Cn1c(NCc2ccccc2O)nc2ccccc21 | inactive
